# Assay results from PubChem BioAssay AID743449 (Broad Institute, 2014).
# Out of some 9,900 compounds screened, about 90 (0.9%) were called active. Not shown: some 2% with an inconclusive outcome. The entries come from a sample that favours actives as a whole. Values without a mark were called inactive.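 The calls were made as follows: active = mean normalized replicate activity at least 50 and at least half of replicates each reaching 50; inconclusive = only one of the two criteria met; inactive = neither criterion met.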
# Assay: YAP1 pathway inhibitors via CTGF transcript, primary screen, DLD1 colon cancer cells, RT-qPCR, single point (AID 743449);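 also: 0% = neutral control wells and 100% = dasatinib control wells; higher means stronger suppression of CTGF expression like dasatinib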
# Details: DLD1 CTGF mRNA qPCR, 24 h; at 12.5 µM; stronger effect = higher value
row,SMILES,inhibition
1,O=C(Nc1ccc(F)cc1)N1CC(=O)N2[C@H](CO)[C@@H](c3ccc(C#Cc4cccnc4)cc3)[C@@H]2C1,-8.94%
2,Cc1ccc(S(=O)(=O)Nc2ccc3c(c2)C(=O)N([C@H](C)CO)C[C@@H](C)[C@H](CN(C)S(=O)(=O)c2cccs2)OCCCC[C@@H](C)O3)cc1,57.5% (active)
3,OC[C@@H]1[C@H](c2ccc(C#Cc3ccccc3F)cc2)[C@@H]2CN(CC3CCOCC3)CCCCN12,-33.6%
4,O=C(CN1CCOCC1)N[C@@H]1CC[C@@H](CCn2cc(C3CC3)nn2)O[C@H]1CO,-8.58%
5,C[C@H](CO)N1C[C@H](C)[C@@H](CN(C)S(=O)(=O)c2cn(C)cn2)OCc2ccccc2-c2ccccc2C1=O,13.5%
6,CC(C)(C)[S@](=O)N1Cc2cc(C(=O)NCc3ccccn3)nc(-c3cccc(-c4ccccc4F)c3)c2[C@@H]1CCO,53% (active)
7,CO[C@H]1CN(C)C(=O)c2ccc(NC(=O)c3nc4ccccc4s3)cc2OC[C@@H](C)N(Cc2cccnc2)C[C@@H]1C,1.26%
8,Cc1cc(C(=O)Nc2ccc3c(c2)C(=O)N(C)[C@@H]2CC[C@@H](CC(=O)O)O[C@H]2CO3)no1,8.49%
9,C[C@H]1CN([C@@H](C)CO)C(=O)Cc2cc(NC(=O)C3CCCCC3)ccc2O[C@H]1CN(C)Cc1ccc(Cl)c(Cl)c1,35.6%
10,C[C@@H]1CN([C@H](C)CO)C(=O)CCCn2nncc2CO[C@@H]1CN(C)C(=O)c1cc(-c2ccccc2)on1,66% (active)
11,O=C(CC1CC1)N1CC(=O)N2[C@@H](CO)[C@H](c3ccc(/C=C/c4ccccc4)cc3)[C@@H]2C1,52.4% (active)
12,COCC#Cc1ccc([C@@H]2[C@@H](CO)N3CCCCN(C(=O)NC4CCCC4)C[C@@H]23)cc1,-25.3%
13,CC(C)[C@@H]1CC=CC[C@H](C)Oc2ccccc2C(=O)N(C)[C@@H](Cc2ccccc2)C(=O)N1 (mixture of isomers),15.6%
14,O=C(C1CCOCC1)N1CC2(C1)[C@H](c1ccccc1)[C@@H](CO)N2C(=O)CC1CC1,-35.8%
15,C[C@@H]1CN([C@@H](C)CO)C(=O)c2ccccc2-c2ccccc2CO[C@@H]1CN(C)S(=O)(=O)c1cn(C)cn1,63% (active)
16,O=C(C[C@H]1C[C@@H]2c3cc(NC(=O)C4CCC4)ccc3O[C@@H]2[C@H](CO)O1)NC1CCCC1,-3.69%

row,SMILES,inhibition
1,O=C(Nc1ccc(F)cc1)N1C[C@@H]2[C@H](c3ccccc31)[C@@H](CO)N2Cc1ccccc1Cl,-18.1%
2,C[C@H]1CN([C@@H](C)CO)C(=O)CCCn2nncc2CO[C@H]1CN(C)C(=O)Nc1ccc2c(c1)OCCO2,-11.1%
3,O=C(c1cccc(F)c1)N1CCCCN2[C@@H](CO)[C@H](c3ccc(C#CC4(O)CCCC4)cc3)[C@@H]2C1,68.7% (active)
4,C[C@@H]1CN([C@H](C)CO)C(=O)c2ccccc2-c2ccccc2CO[C@@H]1CN(C)C(=O)Nc1ccc(-c2ccccc2)cc1,39.6%
5,CO[C@H]1CC[C@@H]2CCOc3ccc(C#N)cc3C(=O)N(C)C[C@@H](c3ccccc3)CC(=O)N(C)C[C@@H]1O2,-39.9%
6,O=C(Nc1ccccc1)[C@@H]1[C@@H](CO)[C@@H]2Cn3c(cccc3=O)[C@H]1N2C(=O)c1ccc(F)cc1,51.2% (active)
7,O=C(C[C@H]1CC[C@H]2[C@@H](COC[C@@H](O)CN2C(=O)c2ccc(F)cc2)O1)N1CCCCC1,-4.99%
8,O=C1N[C@H](Cc2ccccc2)COCc2cnnn2CC[C@@H]1Cc1ccc(-c2ccccc2)cc1,10.4%
9,CNC[C@H]1Oc2c(NC(=O)Nc3cccc4ccccc34)cccc2C(=O)N([C@@H](C)CO)C[C@H]1C,-2.92%
10,CN(C)CC(=O)N1CC2(C1)[C@H](c1ccccc1)[C@H](CO)N2S(C)(=O)=O,-45.5%
11,COc1cccc(CNC(=O)[C@H]2[C@H](CO)[C@H]3Cn4c(ccc(-c5cncnc5)c4=O)[C@H]3N2C)c1,1.36%
12,Cc1noc(C)c1S(=O)(=O)N(C)C[C@H]1OCCCC[C@H](C)Oc2ccc(NC(=O)CCC(F)(F)F)cc2C(=O)N([C@@H](C)CO)C[C@@H]1C,8.01%
13,CNC[C@@H]1OCCCC[C@H](C)Oc2ccc(NS(=O)(=O)c3ccc(F)cc3)cc2C(=O)N([C@@H](C)CO)C[C@H]1C,-4.63%
14,Cn1cnc(S(=O)(=O)N[C@@H]2CC[C@H](CC(=O)NCC3CCCCC3)O[C@H]2CO)c1,-20.2%
15,CO[C@H](CN(C)S(=O)(=O)c1ccc(C)cc1)[C@@H](C)CN([C@@H](C)CO)S(=O)(=O)c1cccc(Cl)c1,6.82%
